The source made the active and inactive calls. Rule for the calls: active = hit-call score of the fitted dose curve at least 0.9, where 1 is the maximum; inactive = score below 0.9.
How the values were obtained:
Conditions in all cases: mRNA level, 48 h; actives raise or lower the signal
[1] = read-out: Bcl-2 (BID) gene, BID (gene 637); assay: LTEA_HepaRG_BID: Life Technologies and Expression Analysis (LTEA) Assay for Bcl-2 (BID) gene using HepaRG (AID 2283476)
Procedure, shortened: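 Gene expression by qRT-PCR in HepaRG cells after 48 h exposure, duplicate wells, eight half-log concentrations topping at 100 uM in 0.5% DMSO. Normalized to ACTB, GAPDH, POLR2A; bidirectional fitting relative to DMSO.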

Caspase-3 (Homo sapiens) = Caspase-3 (Homo sapiens) (UniProt P42574); assay: LTEA_HepaRG_CASP3: Life Technologies and Expression Analysis (LTEA) Assay for cysteine-aspartic acid protease (CASP3) using HepaRG (AID 2283477)
Procedure, shortened: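 Expression of CASP3 was quantified by TaqMan qRT-PCR against three housekeeping genes (ACTB, GAPDH, POLR2A), bidirectionally versus 0.5% DMSO. HepaRG cultures received compounds in duplicate, top 100 uM with half-log steps, for 48 h in serum-free induction medium.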

[2] = read-out: Cytochrome P450 (CYP24A1), CYP24A1 (gene 1591); assay: LTEA_HepaRG_CYP24A1: Life Technologies and Expression Analysis (LTEA) Assay for Cytochrome P450 (CYP24A1) using HepaRG (AID 2283478)
Procedure, shortened: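 mRNA of CYP24A1 quantified by TaqMan qRT-PCR (ACTB/GAPDH/POLR2A normalization) after 48 h chemical exposure of HepaRG cells, top concentration 100 uM, half-log steps, 0.5% DMSO vehicle, duplicates. Curves fitted bidirectionally against DMSO baseline.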

[3] = read-out: Cytochrome P450 (CYP1A2), CYP1A2 (gene 1544); assay: LTEA_HepaRG_CYP1A2: Life Technologies and Expression Analysis (LTEA) Assay for Cytochrome P450 (CYP1A2) using HepaRG (AID 2283479)
Procedure, shortened: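 CYP1A2 transcript measured by TaqMan qRT-PCR against three housekeeping genes after 48-hour chemical exposure of HepaRG cells. Eight-point half-log series topping at 100 uM in 0.5% DMSO, duplicates; gain or loss fitted relative to vehicle.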

[4] = read-out: Cytochrome P450 (CYP2B6), CYP2B6 (gene 1555); assay: LTEA_HepaRG_CYP2B6: Life Technologies and Expression Analysis (LTEA) Assay for Cytochrome P450 (CYP2B6) using HepaRG (AID 2283481)
Procedure, shortened: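 CYP2B6 transcript level quantified by qRT-PCR against three housekeeping genes, fitted bidirectionally relative to DMSO. HepaRG cultures received chemicals for 48 h, 8-point half-log series from 100 uM in 0.5% DMSO, duplicate wells, serum-free induction medium.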

[5] = read-out: Cytochrome P450 2C19 (Homo sapiens) (UniProt P33261); assay: LTEA_HepaRG_CYP2C19: Life Technologies and Expression Analysis (LTEA) Assay for CYP2C19 using HepaRG (AID 2283482)
Procedure, shortened: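 CYP2C19 transcript levels by qRT-PCR, normalized to three housekeeping genes, in HepaRG cells after 48 h chemical exposure. Eight-point half-log series topping at 100 uM, 0.5% DMSO vehicle. Increases and decreases both fitted against DMSO.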

CYP2E1 (gene 1571) = assay: LTEA_HepaRG_CYP2E1: Life Technologies and Expression Analysis (LTEA) Assay for CYP2E1 using HepaRG (AID 2283485)
Procedure, shortened: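 HepaRG cells, plated 48 h, then exposed 48 h in serum-free induction medium to eight half-log concentrations from 100 uM in 0.5% DMSO, duplicate. CYP2E1 mRNA by qRT-PCR, normalized to ACTB/GAPDH/POLR2A; bidirectional fit versus DMSO.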

CYP4A11 (gene 1579) = assay: LTEA_HepaRG_CYP4A11: Life Technologies and Expression Analysis (LTEA) Assay for CYP4A11 using HepaRG (AID 2283486)
Procedure, shortened: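 Readout is CYP4A11 transcript level by qRT-PCR, normalized to three housekeeping genes and fitted bidirectionally against 0.5% DMSO. Human HepaRG cells were treated 48 h, in duplicate, with an 8-point half-log series topping at 100 uM.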

[6] = read-out: Cytochrome P450 3A4 (Homo sapiens) (UniProt P08684); assay: LTEA_HepaRG_CYP3A4: Life Technologies and Expression Analysis (LTEA) Assay for CYP3A4 using HepaRG (AID 2283487)
Procedure, shortened: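 CYP3A4 transcript measured by TaqMan qRT-PCR and normalized to three housekeeping genes after 48 h chemical exposure of human HepaRG cells. Top concentration 100 uM, half-log steps, 0.5% DMSO vehicle; gain or loss fitted against DMSO baseline.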

[7] = read-out: Pro-epidermal growth factor (Homo sapiens) (UniProt P01133); assay: LTEA_HepaRG_EGF: Life Technologies and Expression Analysis (LTEA) Assay for Epidermal growth factor (EGF) using HepaRG (AID 2283489)
Procedure, shortened: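 EGF transcript measured by Fluidigm TaqMan qRT-PCR with three housekeeping genes for normalization, 48 h after dosing HepaRG cultures in duplicate (top 100 uM, half-log steps, 0.5% DMSO vehicle). Gain or loss relative to DMSO fitted.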

[8] = read-out: Early growth response protein 1 (EGR1) transcription factor, EGR1 (gene 1958); assay: LTEA_HepaRG_EGR1: Life Technologies and Expression Analysis (LTEA) Assay for Early growth response protein 1 (EGR1) transcription factor using HepaRG (AID 2283490)
Procedure, shortened: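 Differentiated HepaRG cells in serum-free induction medium exposed 48 hours, duplicate, to 8 half-log concentrations up to 100 uM in 0.5% DMSO. EGR1 mRNA measured by TaqMan qRT-PCR, normalized to ACTB, GAPDH, POLR2A; bidirectional fit versus DMSO.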

[9] = read-out: Ezrin (EZR), EZR (gene 7430); assay: LTEA_HepaRG_EZR: Life Technologies and Expression Analysis (LTEA) Assay for Ezrin (EZR) using HepaRG (AID 2283491)
Procedure, shortened: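 HepaRG, 48 h chemical exposure, 8-pt half-log series from 100 uM, 0.5% DMSO vehicle, duplicates. Read-out: EZR mRNA by TaqMan qRT-PCR (Fluidigm array), housekeeping-normalized; bidirectional curve fit vs DMSO baseline.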

[10] = read-out: Cytochrome P450 3A7 (Homo sapiens) (UniProt P24462); assay: LTEA_HepaRG_CYP3A7: Life Technologies and Expression Analysis (LTEA) Assay for CYP3A7 using HepaRG (AID 2283492)
Procedure, shortened: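 CYP3A7 transcript measured by qRT-PCR (ACTB, GAPDH, POLR2A normalization) after 48 h chemical exposure of HepaRG cells in duplicate. Eight half-log concentrations, maximum 100 uM, 0.5% DMSO vehicle; bidirectional curve fitting against DMSO baseline.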

CYP3A5 (gene 1577) = assay: LTEA_HepaRG_CYP3A5: Life Technologies and Expression Analysis (LTEA) Assay for CYP3A5 using HepaRG (AID 2283493)
Procedure, shortened: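 HepaRG cells, plated 48 h then in serum-free induction medium, dosed in duplicate for 48 h with eight half-log concentrations up to 100 uM in 0.5% DMSO. Gene mRNA by Fluidigm TaqMan qRT-PCR, normalized to ACTB, GAPDH, POLR2A.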

[11] = read-out: Fatty Acid-Binding Protein 1 (FABP1), FABP1 (gene 2168); assay: LTEA_HepaRG_FABP1: Life Technologies and Expression Analysis (LTEA) Assay for Fatty Acid-Binding Protein 1 (FABP1) using HepaRG (AID 2283494)
Procedure, shortened: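 Differentiated human HepaRG cells exposed 48 h in serum-free induction medium to eight half-log concentrations up to 100 uM (0.5% DMSO), duplicate. FABP1 mRNA by qRT-PCR, normalised to ACTB, GAPDH, POLR2A; bidirectional fitting against DMSO.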

[12] = read-out: DNA damage-inducible transcript 3 (DDIT3), DDIT3 (gene 1649); assay: LTEA_HepaRG_DDIT3: Life Technologies and Expression Analysis (LTEA) Assay for DNA damage-inducible transcript 3 (DDIT3) using HepaRG (AID 2283488)
Procedure, shortened: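 HepaRG cells, 48 h after plating, exposed 48 h in serum-free induction medium to 8 half-log concentrations up to 100 uM in 0.5% DMSO, in duplicate. DDIT3 mRNA measured by TaqMan qRT-PCR, normalized to ACTB, GAPDH and POLR2A. Fitted bidirectionally against DMSO.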

[13] = read-out: Cytochrome P450 4A22 (Homo sapiens) (UniProt Q5TCH4); assay: LTEA_HepaRG_CYP4A22: Life Technologies and Expression Analysis (LTEA) Assay for Cytochrome P450 4A22 (CYP4A22) using HepaRG (AID 2283495)
Procedure, shortened: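 Gene expression measured by qRT-PCR against three housekeeping genes (ACTB, GAPDH, POLR2A), with gain or loss fitted relative to 0.5% DMSO vehicle. HepaRG cultures received 48 h chemical treatment, top concentration 100 uM, half-log steps, duplicate wells.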

CYP2C9 (gene 1559) = assay: LTEA_HepaRG_CYP2C9: Life Technologies and Expression Analysis (LTEA) Assay for CYP2C9 using HepaRG (AID 2283484)
Procedure, shortened: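 Differentiated human HepaRG cells in serum-free induction medium were exposed 48 h to chemicals in 8-point half-log series from 100 uM (0.5% DMSO), in duplicate. CYP2C9 mRNA was measured by qRT-PCR, normalized to ACTB/GAPDH/POLR2A, with bidirectional fitting versus DMSO.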

Measured: AC50

Cytochrome P450 3A4 (Homo sapiens), sequence (P08684 whole entry, looked up): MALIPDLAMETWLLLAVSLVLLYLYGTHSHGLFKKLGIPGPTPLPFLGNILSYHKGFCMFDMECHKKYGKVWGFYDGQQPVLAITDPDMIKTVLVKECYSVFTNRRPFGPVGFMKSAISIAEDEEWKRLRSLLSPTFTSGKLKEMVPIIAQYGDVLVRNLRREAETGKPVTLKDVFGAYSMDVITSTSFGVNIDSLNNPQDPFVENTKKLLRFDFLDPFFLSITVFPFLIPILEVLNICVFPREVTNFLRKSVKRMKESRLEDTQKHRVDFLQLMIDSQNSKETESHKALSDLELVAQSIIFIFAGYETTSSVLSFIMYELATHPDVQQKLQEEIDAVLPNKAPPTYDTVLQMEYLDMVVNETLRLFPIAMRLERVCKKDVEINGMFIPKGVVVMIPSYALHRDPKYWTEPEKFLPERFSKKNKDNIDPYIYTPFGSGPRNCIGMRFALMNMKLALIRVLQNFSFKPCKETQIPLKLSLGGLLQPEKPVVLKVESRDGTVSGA
Caspase-3 (Homo sapiens), sequence (P42574 whole entry, looked up): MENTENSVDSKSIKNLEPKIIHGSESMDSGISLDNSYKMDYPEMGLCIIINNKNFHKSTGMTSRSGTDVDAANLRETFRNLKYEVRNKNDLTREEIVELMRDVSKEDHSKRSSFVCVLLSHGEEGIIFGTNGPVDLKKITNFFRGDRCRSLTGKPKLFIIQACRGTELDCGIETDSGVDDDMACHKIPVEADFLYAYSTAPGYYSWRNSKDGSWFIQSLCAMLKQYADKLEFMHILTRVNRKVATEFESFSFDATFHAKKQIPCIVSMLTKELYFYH
Cytochrome P450 3A7 (Homo sapiens), sequence (P24462 whole entry, looked up): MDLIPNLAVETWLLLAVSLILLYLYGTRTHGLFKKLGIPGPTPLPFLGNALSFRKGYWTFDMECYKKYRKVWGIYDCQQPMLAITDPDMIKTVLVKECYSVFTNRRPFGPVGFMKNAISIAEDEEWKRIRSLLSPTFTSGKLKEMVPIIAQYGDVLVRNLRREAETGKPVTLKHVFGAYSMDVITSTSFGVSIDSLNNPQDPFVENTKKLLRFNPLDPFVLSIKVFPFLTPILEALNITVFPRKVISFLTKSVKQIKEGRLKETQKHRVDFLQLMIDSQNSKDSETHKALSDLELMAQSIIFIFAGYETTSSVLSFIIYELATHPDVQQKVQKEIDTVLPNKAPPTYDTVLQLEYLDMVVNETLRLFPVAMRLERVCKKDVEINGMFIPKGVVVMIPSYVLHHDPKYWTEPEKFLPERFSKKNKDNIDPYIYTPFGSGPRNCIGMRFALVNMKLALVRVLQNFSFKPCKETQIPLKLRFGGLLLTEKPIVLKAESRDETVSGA
Cytochrome P450 2C19 (Homo sapiens), sequence (P33261 whole entry, looked up): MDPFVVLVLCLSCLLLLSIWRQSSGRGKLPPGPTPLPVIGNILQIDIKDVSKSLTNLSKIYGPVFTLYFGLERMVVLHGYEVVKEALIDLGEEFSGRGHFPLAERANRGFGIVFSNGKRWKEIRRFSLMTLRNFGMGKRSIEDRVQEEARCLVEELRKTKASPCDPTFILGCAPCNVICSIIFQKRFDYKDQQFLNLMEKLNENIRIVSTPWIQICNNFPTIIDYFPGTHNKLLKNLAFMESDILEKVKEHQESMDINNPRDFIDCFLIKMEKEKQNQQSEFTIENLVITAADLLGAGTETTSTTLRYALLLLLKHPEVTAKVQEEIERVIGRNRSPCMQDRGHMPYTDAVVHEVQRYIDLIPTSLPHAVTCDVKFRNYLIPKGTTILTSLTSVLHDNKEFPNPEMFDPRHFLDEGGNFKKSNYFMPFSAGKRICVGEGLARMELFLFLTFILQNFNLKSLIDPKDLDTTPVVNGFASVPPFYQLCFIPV

CC(=NC#N)N(C)Cc1ccc(Cl)nc1
active: [4] 50 µM | [6] 50 µM | [10] 50 µM
inactive: [1] | Caspase-3 (Homo sapiens) | [2] | [3] | [5] | CYP2E1 (gene 1571) | CYP4A11 (gene 1579) | [7] | [8] | [9] | CYP3A5 (gene 1577) | [11]

COc1cc(OC)nc(Sc2cccc(Cl)c2C(=O)O)n1
inactive: [1] | Caspase-3 (Homo sapiens) | [2] | [3] | [4] | [5] | CYP4A11 (gene 1579) | [12] | [7] | [8] | [9] | [10] | [11] | [13]
active: CYP2E1 (gene 1571) 29.7 µM | [6] 50 µM

CC1(C(=O)Nc2ccc(O)c(Cl)c2Cl)CCCCC1
active: [6] 21.4 µM
inactive: [1] | Caspase-3 (Homo sapiens) | [2] | [3] | [4] | [5] | CYP2C9 (gene 1559) | CYP2E1 (gene 1571) | CYP4A11 (gene 1579) | [12] | [7] | [8] | [9] | [10] | [11]

COP(=O)(OC)OC(Br)C(Cl)(Cl)Br (centres undefined)
inactive: [1] | Caspase-3 (Homo sapiens) | [2] | [5] | CYP2C9 (gene 1559) | CYP2E1 (gene 1571) | CYP4A11 (gene 1579) | [6] | [12] | [7] | [8] | [9] | [10] | CYP3A5 (gene 1577) | [11] | [13]
active: [3] 26.3 µM | [4] 2.45 µM

C#CC(C)(C)NC(=O)c1cc(Cl)cc(Cl)c1
inactive: [1] | Caspase-3 (Homo sapiens) | [2] | CYP4A11 (gene 1579) | [7] | [8] | [9] | [11]
active: [3] 50 µM | [4] 8.65 µM | [5] 20.2 µM | CYP2E1 (gene 1571) 26.1 µM | [6] 5.13 µM | [10] 4.98 µM

CON=C(C(=O)OC)c1ccccc1CON=C(C)c1cccc(C(F)(F)F)c1
inactive: [1] | Caspase-3 (Homo sapiens) | [2] | [3] | [4] | [5] | CYP4A11 (gene 1579) | [12] | [7] | [8] | [9] | [11]
active: CYP2E1 (gene 1571) 25.4 µM | [6] 13.1 µM | [10] 19.5 µM | CYP3A5 (gene 1577) 50 µM

CC(C1CC1)C(O)(Cn1cncn1)c1ccc(Cl)cc1 (centres undefined)
inactive: [1] | Caspase-3 (Homo sapiens) | [2] | [3] | [7] | [8] | [9]
active: [4] 1.06 µM | [5] 12.8 µM | CYP2E1 (gene 1571) 49.5 µM | CYP4A11 (gene 1579) 49.8 µM | [6] 3.9 µM | [10] 2.25 µM | [11] 12.5 µM

CCOP(=O)(OCC)Oc1cc(C)nc(C(C)C)n1
inactive: [1] | Caspase-3 (Homo sapiens) | [2] | [3] | [4] | [5] | CYP2E1 (gene 1571) | CYP4A11 (gene 1579) | [6] | [7] | [8] | [9] | [10] | CYP3A5 (gene 1577) | [11]

From PubChem BioAssay (EPA / NIEHS)
